Only some compounds are listed: those with a hit (about 1.3% of all), similar ones and a draw of the others.
EPAC2 antag: EPAC2 (human) antagonism; Q8WZA2; EPAC2 GEF exchange of Rap1B-BODIPY-GDP, fluorescence; Potency, µM (titrated, usually from 114 µM), for the others: top-dose activity, negative = inhibition, hits mostly inhibitors; actives 0.18% (n = 360,000); note: % is set by controls: 0 for no effect and ±100 for the full control effect; nearly all actives have a fitted effect of over 45% in size
USP1 inh: inhibitors of human USP1/UAF1 deubiquitinase; O94782; recombinant USP1/UAF1, Ub-Rhodamine cleavage fluorescence; Potency, µM (top dose mostly 57.1 µM), inactives show top-dose activity change, negative = inhibition, usual class: inhibitors; actives 0.23% (n = 390,000); AID 743255; note: % is set by controls: 0 for no effect and ±100 for the full control effect; nearly all actives have a fitted effect of over 60% in size
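In this screen, compounds sit with the deubiquitinase complex (1nM) for 15 min at room temperature before Ub-Rho is added at 150nM final. Fluorescence rise is then followed for 6 reads every 60 seconds.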
EPAC2 agonist: agonists of human EPAC2 (RAPGEF4); Q8WZA2; EPAC2 activation, biochemical qHTS; response scale: 100% = 6.5 mM cAMP response; Potency, µM (series often up to 154 µM), without a hit: at the highest dose activation, usual class: activators; actives 0.079% (n = 360,000); AID 720711; note: nearly all actives have a fitted effect of over 50% in size
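EPAC2 (100 nM) mixed with Rap1B loaded with BODIPY-GDP (250 nM) plus 50 uM unlabeled GDP; compounds pinned in, 5 min RT, then read every 5 min for 30 min (ex 480, em 540 nm). Normalized to cAMP control.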
ALOX12 inh: blocks human arachidonate 12S-lipoxygenase. purified 12hLO, xylenol orange hydroperoxide absorbance. actives 1.1% (n = 580,000). Potency, µM (highest dose often 108 µM), for the others: at the highest dose activity change, negative = inhibition, most hits filed as inhibitors. AID 1671190. P18054; note: % is set by controls: 0 for no effect and ±100 for the full control effect
Target sequence (P18054 whole entry, looked up): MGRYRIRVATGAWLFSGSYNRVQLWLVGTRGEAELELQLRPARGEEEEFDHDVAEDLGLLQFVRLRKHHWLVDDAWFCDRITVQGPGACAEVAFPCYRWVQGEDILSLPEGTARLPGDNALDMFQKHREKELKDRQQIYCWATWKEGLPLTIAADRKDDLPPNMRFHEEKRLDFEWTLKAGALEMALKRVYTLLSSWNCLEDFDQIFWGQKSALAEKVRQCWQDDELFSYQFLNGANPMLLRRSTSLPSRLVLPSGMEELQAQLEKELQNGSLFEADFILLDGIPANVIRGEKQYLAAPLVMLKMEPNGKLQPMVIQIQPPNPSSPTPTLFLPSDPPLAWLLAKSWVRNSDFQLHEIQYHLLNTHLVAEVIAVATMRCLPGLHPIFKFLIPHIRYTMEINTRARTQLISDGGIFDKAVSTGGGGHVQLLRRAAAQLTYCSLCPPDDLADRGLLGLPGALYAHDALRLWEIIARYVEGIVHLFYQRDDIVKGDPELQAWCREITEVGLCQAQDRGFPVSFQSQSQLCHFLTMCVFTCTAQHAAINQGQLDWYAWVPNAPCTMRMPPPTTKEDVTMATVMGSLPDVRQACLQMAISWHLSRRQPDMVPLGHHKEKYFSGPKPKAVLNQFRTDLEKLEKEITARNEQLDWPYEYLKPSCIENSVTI
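Purified human 12hLO at 150 nM in 25 mM Hepes, 0.01% Triton X-100, pH 7.0, preincubated 15 min at room temperature with compound. Reaction started with 40 uM arachidonic acid, 30 min at room temperature. Hydroperoxide measured by Fe-xylenol orange, 573/405 nm absorbance ratio.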
EPAC1 antagonist: EPAC1 (human) antagonism; O95398; EPAC1 GEF assay, Rap1b-BODIPY-GDP exchange fluorescence; Potency, µM (doses to about 115 µM), for the others: at the highest dose activity change, negative = inhibition, most hits filed as inhibitors; actives 0.14% (n = 360,000); AID 720709;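 note: plate controls were vehicle for no effect and positive control for full effect; nearly all actives have a fitted effect of over 50% in size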
EPAC1 agonist: activates human EPAC1 exchange factor; actives 0.073% (n = 360,000); Potency, µM (series often up to 154 µM), for the others: top-dose activation, actives largely listed as activators; EPAC1 agonist qHTS, biochemical assay; response scale: 100% = response to 6.5 mM cAMP; AID 720707; O95398; note: nearly all actives have a fitted effect of over 60% in size
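Nucleotide exchange by EPAC1 (100 nM) on Rap1B–BODIPY-GDP (250 nM) in the presence of 50 uM GDP is tracked fluorescently at 480/540 nm over 30 min. Signals are normalized to a 6.5 mM cAMP control.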
* marks the source's active call; other numbers are inactive results; u = inconclusive; x = no result shown; [ ] = dose if it differs, or a comment. Calls come from the whole dose curve; as a rule, active = well fitted curve in the direction sought with a large enough effect; inconclusive = small, poorly fitted or top-dose-only effect, or another doubt; inactive = no such curve, though single readings can be large; an effect the other way counts as inactive or inconclusive. Potency is the fitted concentration of half-maximal effect.

SMILES	EPAC2 antag	USP1 inh	EPAC2 agonist	ALOX12 inh	EPAC1 antagonist	EPAC1 agonist
CCOC(=O)c1sc(NC(=O)C2CC(=O)N(c3ccc(C)c(C)c3)C2)nc1C (centres undefined)	x	x	x	-9%	x	x
Clc1cccc(-c2noc(-c3ccc[nH]3)n2)c1	x	x	x	45µM*	x	x
CC(=O)OCCCNc1cc(SCc2ccco2)c2nonc2c1[N+](=O)[O-]	-9%	0%	-5%	u	u	9%
CC1CCCN(C(=O)c2cc3c(s2)CCN(C(=O)c2ccc(Cl)cc2)C3)C1 (centres undefined)	x	x	x	6%	x	x
Cc1ccccc1NC(=O)N1CCc2c(sc3c2CCCC3)C1c1ccccc1 (centres undefined)	x	-6%	x	2%	x	x
Cc1ccc(-c2cc(C(=O)OCC(=O)NC34CC5CC(CC(C5)C3)C4)c3ccccc3n2)o1	x	x	x	1.3µM*	x	x
CCCN1CCN(C(=O)c2c(C)oc3c2CN(Cc2ccc(C)cc2)CC3)CC1	x	x	x	13µM*	x	x
Cc1cc(C)n(CC2(Cn3cc(C4CCCNC4)nn3)CC2)n1 (centres undefined)	x	x	x	14µM*	x	x
O=C(Nc1ccccc1SC(=O)c1ccccc1)c1ccccc1	7%	-32%	12%	5.6µM*	5%	13%
COc1ccc(C(=O)c2ccc(OC)c(Br)c2)cc1Br	13%	-14%	-3%	u	-3%	-3%
Cc1nc(=S)c2ccccc2[nH]1	1%	-16%	0%[15.6 µM]	u	8%	-17%
Cc1occc1C(=O)NC1CCCN(Cc2ccc(Cl)cc2)C1 (centres undefined)	7%	-14%	3%	u	-1%	1%
S=c1sc2c(s1)SCCCS2	x	x	x	32µM*	x	x
COc1ccc(C2C(C(C)=O)=C(O)C(=O)N2c2nc3ccccc3s2)cc1OC (centres undefined)	-9%	-16%	10%	45µM*	-11%	3%
COc1ccccc1C1C=C(C(=O)O)Nc2c(C(=O)Nc3ccc(C)cc3)cnn21 (centres undefined)	x	x	x	7%	x	x
O=C(NC(=S)NCCC1=CCCCC1)c1ccccc1Br	1%	-25%	13%	16µM*	-21%	2%
Cc1cc(C)c(C)c(SCC(=O)Nc2oc(C)c3c(C)n[nH]c(=O)c23)c1C	-1%	0%	-12%	25µM*	7%	-5%
O=C(c1ccc(F)cc1)c1ccc(N2CCCC2)cc1	6%	-25%	14%	32µM*	5%	11%
Cc1cc(C)cc(NC(=O)CN(C)S(=O)(=O)c2ccc3[nH]c4c(c3c2)CCCC4)c1	x	-25%	x	-7%	x	x
COc1ccc(-c2cc(C(=O)NC3CC3)c3c(C)nn(-c4ccccc4)c3n2)cc1	x	x	x	6%[6.33 µM]	x	x
Cc1cc(NS(=O)(=O)c2ccc(Nc3nc(-c4ccc(O)cc4)cs3)cc2)no1	u	-19%	-14%	u	-12%	5%
COc1cc(C=O)ccc1OCc1ccccc1C#N	x	x	x	-26%	x	x
Cc1cccc(CNc2ccnc(-c3ccoc3)n2)c1	x	x	x	20µM*	x	x
CC(=O)C1=C(O)C(=O)N(c2ccc(O)cc2)C1c1ccccc1Cl (centres undefined)	11%	-33%	-1%	u	6%	-4%
Cc1ccc(/C=C2\CC(C)CC3=C2NC(=S)NC3c2ccc(C)cc2)cc1 (centres undefined)	-4%	-23%	6%	u	-10%	7%
SMILES	EPAC2 antag	USP1 inh	EPAC2 agonist	ALOX12 inh	EPAC1 antagonist	EPAC1 agonist
C/C(=N\Nc1ccc(Br)cc1)c1ccc2c(c1)Cc1ccccc1-2	x	x	x	10µM*	x	x
COc1ccc(Cl)cc1Nc1cc(C)nc2nc(-c3ccco3)nn12	x	x	x	-13%	x	x
Cc1cccc(Cn2c(=O)oc3ccc(C)cc32)c1	79µM*	-21%	-3%	x	-3%	-4%
CC(=O)Oc1c2ccccc2c(OC(C)=O)c2ccccc12	x	x	x	-1%	x	x
CN(C(=O)C1CC1)c1ccccc1C(=O)NC1CCCc2ccccc21 (centres undefined)	x	x	x	-25%	x	x
COc1ccccc1/C=C/C(=O)NC(=S)NCC1CCCO1 (centres undefined)	-6%	-5%	21%	40µM*	-24%	23%
COc1ccc(OCCN(C)C(=O)c2cc(C3CC3)nc3ccccc23)cc1	x	x	x	-11%	x	x
Cc1ccc(C(=O)NCCN2CCC(n3c(=O)[nH]c4ccccc43)CC2)cc1C	7%	x	5%	u	-17%	1%
CCOc1ccc(-n2c(C)cc(/C=C3/C(=N)N4C(=NC3=O)SN=C4S(C)(=O)=O)c2C)cc1	-5%[57.1 µM]	u	-35%	35µM*	u	-6%
CC1(C)Cc2c(sc(NC(=S)NC(=O)c3ccccc3)c2C(=O)O)CO1	-11%	-6%	0%	28µM*	-10%	21%
COc1cccc(CNC(=O)[C@@H]2CCCN2C(=O)[C@@H]2CCCN2S(=O)(=O)c2ccc(OC)c(C)c2)c1	-8%	x	-3%	u	1%	-17%
CC(=O)Nc1ccc(S(=O)(=O)N(C)Cc2ccccc2)cc1	18%	-18%	3%	-9%	1%	-3%
CCOc1ccc(CCC2CCN(C(=O)Nc3ccccc3OC)CC2)cc1	x	x	x	29%	x	x
O=C(c1ccc(F)cc1)N1CCC(c2nn(-c3ccc(Cl)cc3)c(=O)[nH]2)CC1	x	x	x	35µM*	x	x
O=C(NC(=S)NCc1ccco1)c1ccc([N+](=O)[O-])cc1	-9%	-4%	6%	-15%	-19%	-3%
O=C(O)c1cccc(NC(=S)NC(=O)c2ccc(-c3ccc(Cl)cc3)o2)c1	u	-7%	23%	13µM*	u	4%
CN(Cc1ccc(N2CCCCC2)cc1)C(=O)CCC[C@H]1NC[C@@H]2C[C@H]1CN(Cc1ccccc1)C2	x	x	x	7.9µM*	x	x
O=C(c1ccccc1)c1c2c(cc3sc4ccccc4[n+]13)-c1cccc3cccc-2c13	-3%	u	2%	32µM*	18%	-3%
COc1cc(OC)c2c(-c3ccccc3)cc(=O)oc2c1C(CCN1CCCCC1)c1ccc2c(c1)OCO2 (centres undefined)	-2%	-26%	7%	u	-7%	2%
O=C(CCc1ccccc1)NNC(=O)c1ccc(Cl)cc1	10%	-10%	-2%	4%	-6%	3%
CCCCCNC(=O)C(c1cc2ccccc2o1)n1c(=O)c(-c2ccco2)nc2ccccc21 (centres undefined)	u	x	-18%	40µM*	56µM*	-27%
